Screens deposited in PubChem by National Center for Advancing Translational Sciences (NCATS).
ATXN2 expr inh = ATXN2 expression inhibition | HEK-293 ATXN2-luciferase reporter, luminescence, 24 h | Potency, µM (highest dose often 57 µM), for the others: at the top dose activity change, negative = inhibition, actives largely listed as inhibitors | actives 0.72% (n = 360,000); also: % is scaled to controls: 0 for no effect and ±100 for the full control effect; nearly all actives have a fitted effect of over 55% in size
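ATXN2-luciferase reporter cells (luciferase flanked by upstream and downstream ATXN2 gene portions) were treated 24 h at 37 °C with compounds at up to 57 uM. SteadyGlo luminescence gave expression; GF-AFC fluorescence gave viability.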
RORgamma inh = blocks mouse ROR gamma transcriptional activity; Drosophila S2 Gal4-RORgamma UAS-luciferase reporter, 20 h; P51450; AID 2551; actives 5.4% (n = 310,000); Potency, µM (series often up to 53.6 µM), without a hit: top-dose activity change, negative = inhibition, hits mostly inhibitors; also: % is scaled to controls: 0 for no effect and ±100 for the full control effect; nearly all actives have a fitted effect of over 60% in size
Target sequence (P51450 whole entry, looked up, the tested form may be a part): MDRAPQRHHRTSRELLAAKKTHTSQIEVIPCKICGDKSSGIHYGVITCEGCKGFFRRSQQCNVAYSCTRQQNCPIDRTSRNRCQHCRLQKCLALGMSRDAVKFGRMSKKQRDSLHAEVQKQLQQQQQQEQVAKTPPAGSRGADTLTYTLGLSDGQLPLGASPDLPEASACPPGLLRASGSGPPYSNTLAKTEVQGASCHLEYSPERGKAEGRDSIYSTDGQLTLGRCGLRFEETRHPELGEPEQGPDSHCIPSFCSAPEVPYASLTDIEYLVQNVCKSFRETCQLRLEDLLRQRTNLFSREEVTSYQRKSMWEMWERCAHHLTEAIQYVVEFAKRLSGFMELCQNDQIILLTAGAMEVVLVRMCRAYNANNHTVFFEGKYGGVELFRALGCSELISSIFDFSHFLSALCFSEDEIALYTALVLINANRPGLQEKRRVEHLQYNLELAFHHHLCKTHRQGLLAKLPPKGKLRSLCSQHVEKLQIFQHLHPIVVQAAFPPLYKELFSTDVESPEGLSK
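Drosophila S2 cells stably expressing Gal4-DBD/mouse RORγ fusion under metallothionein promoter plus UAS-luciferase; compound 1 h, then 700 uM CuSO4 induction for 20 h at ambient temperature; inhibition read as reduced luminescence.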
HepG2 tox = kills HepG2 cells in TGF-b inhibitor counter-screen; HepG2 CAGA-GFP viability, ATP luminescence, 18 h; Potency, µM (doses to about 46.1 µM), without a hit: top-dose activity change, negative = cytotoxicity, actives largely listed as cytotoxic; actives 0.76% (n = 410,000); AID 588856
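CellTiter-Glo luminescence gave cytotoxicity after 18 hours at 37 degrees C. The cells were HepG2 CAGA-GFP in 1% FBS DMEM, stimulated with 500 pg/mL TGF-beta after compound addition. %Activity was normalised to no-cell wells (complete cell-killing) and DMSO (no toxicity), and curves were fitted and classified.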
TGFb SMAD3 inh = blocks TGF-b signaling. AID 588855. Potency, µM (titrated, usually from 46.1 µM), for inactives: at the top dose activity, negative = inhibition, usual class: inhibitors. HepG2 CAGA-GFP TGF-b/SMAD3 reporter, GFP fluorescence, 18 h; TGF-beta stimulated, 500 pg/mL final. actives 1.2% (n = 410,000); also: % is scaled to controls: 0 for no effect and ±100 for the full control effect; nearly all actives have a fitted effect of over 65% in size
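Per well, imaged GFP fluorescence of HEPG2 CAGA-GFP cells gives the signal; cells get compound, then TGF-beta (500 pg/mL final), 18 h at 37 degrees C; %Activity versus -TGF-beta and +DMSO controls.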
VP16 counter = counter-screen for ROR gamma inhibitors: Gal4-VP16 reporter. Drosophila S2 Gal4-VP16 UAS-luciferase, luminescence, 20 h. Potency, µM (titrated, usually from 53.6 µM), inactives show at the top dose activity, negative = inhibition, actives largely listed as inhibitors. actives 3.5% (n = 310,000);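 also: Gal4-VP16 expression switched on by copper sulfate through the metallothionein promoter; % is scaled to controls: 0 for no effect and ±100 for the full control effect; nearly all actives have a fitted effect of over 50% in size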
ATXN viability = reduces viability in counter-screen for ATXN expression inhibitors. Potency, µM (series often up to 56.7 µM), hits mostly cytotoxic. AID 651635. S2 cells (HEK-293 line with an ATXN2-luciferase reporter) viability, CellTiter-Fluor protease fluorescence, 24 h. actives 0.49% (n = 400,000); also: nearly all actives have a fitted effect of over 40% in size
* hit, by the source's call; i = inactive; u = inconclusive; x = not tested or not shown; [ ] = remark or other dose. This is a sample that favours compounds with a hit; in the whole collection about 6.3% have one here. Calls follow the shape of the dose curve; as a rule, active = well fitted curve in the direction sought with a large enough effect; inconclusive = small, poorly fitted or top-dose-only effect, or another doubt; inactive = no such curve, though single readings can be large; an effect the other way counts as inactive or inconclusive. Potency is read from the fitted curve at half-maximal effect.

SMILES | ATXN2 expr inh | RORgamma inh | HepG2 tox | TGFb SMAD3 inh | VP16 counter | ATXN viability
CCCCCn1nc(C)c(/C=N/NC(=O)c2ccoc2C)c1C | 16% | u | -1% | u | 8.9µM* | i
O=C(Nc1c(Cl)cc2c(c1Cl)Cc1cc([N+](=O)[O-])ccc1-2)C(Cl)Cl | 12% | x | -56% | 7.1µM* | x | u
COc1ccc(/C=C2\C(=O)ON=C2c2ccccc2)cc1 | u | 2% | -43% | -30% | -15% | 20µM*
CNC(=O)c1ccc2nc(-c3cccc(C)c3)c(-c3cccc(C)c3)nc2c1 | x | x | -48% | u | x | x
O=C(Nc1ncnc2nc[nH]c12)c1ccccc1 | x | x | 0% | 1% | x | x
O=C(N/N=C/c1cc(Br)cc(Br)c1O)c1cccc(N2CCCC2=O)c1 | u | 3.5µM* | -11% | -3% | 10µM* | i
COc1ccc2ccccc2c1/C=N/N1C(=O)CSC1=S | -6% | 7.9µM* | 17% | -14% | u | i
COc1ccc2c(c1)c(CC(=O)Nc1cccc(S(N)(=O)=O)c1)c(C)n2C(=O)c1ccc(Cl)cc1 | u | 26% | -43% | 16µM* | -13% | u
Cc1ccc(-c2c(C(=O)N/N=C/c3sccc3C)nnn2-c2nonc2N)cc1 | x | 4.5µM* | -25% | -27% | 5.6µM* | i
CCCCc1cc(=O)oc2cc(O)cc(O)c12 | -14% | -38% | -2% | 1% | 22µM* | i
CCOC(=O)c1c(NC(=O)CSc2nncs2)sc(C)c1-c1ccccc1 | -6% | -25% | 0% | 11µM* | 0.45µM* | i
Cc1c(NC(=S)N/N=C/C=C/c2ccccc2)c(=O)n(-c2ccccc2)n1C | -1% | 0.32µM* | -1% | -10% | 0.79µM* | i
Cc1cccc(NC(=S)NCc2ccccc2Cl)c1C | u | 5µM* | -57% | u | 4µM* | u
C[C@H](CO)N1C[C@H](C)[C@@H](CN(C)C(=O)Nc2ccc(C(F)(F)F)cc2)Oc2c(NC(=O)C3CCCCC3)cccc2C1=O | -21% | x | -24% | u | x | u
O=C(CC(=O)c1ccncc1)c1ccccc1 | 4% | x | -7% | u | x | i
O=C(NCCc1ccc(Cl)cc1)c1ccc(CS(=O)Cc2cccc(Cl)c2)o1 (stereo not drawn) | x | x | -19% | 8.9µM* | x | x
CN(C)c1nc(N)nc2c1ncn2C1OC(CO)CC1O (stereo not drawn) | 11% | x | 0% | 6% | x | i
CCCCCCN1C[C@H](n2cc(-c3ccc(F)cc3)nn2)[C@@H](O)C[C@@H]1c1ccc(OC)cc1 | 10% | x | -63% | u | x | i
Cc1ccc(NCc2ccc(O)c3ncccc23)cc1C | -12% | 24% | -4% | u | u | i
COC(=O)C1=C(C(C)=O)C(c2ccc(C(=O)OC)cc2)n2nnnc2N1 (stereo not drawn) | 5% | -14% | 8% | 18% | 7% | i
COc1ccc(-c2ccc(SC)nn2)cc1 | u | 10µM* | 7.1µM* | -7% | u | i
Clc1ccc2c(NCCNC3CCCCC3)ccnc2c1 | 2.2µM* | x | 13µM* | u | x | x
C#CC(=O)N(c1cccc(OC)c1)C(C(=O)NC1CCCC1)c1cccs1 (stereo not drawn) | 1.6µM* | 1.6µM* | 8.9µM* | 22µM* | 5µM* | 1.6µM*
O=C(c1ccccc1)c1nn(-c2ccc(Cl)cc2)c(=O)cc1C(F)(F)F | 11µM* | u | -6% | u | u | u
CCN1CCN(c2ccc(S(=O)(=O)N3CCCCC3)cc2NC(=O)COc2ccc(F)cc2Cl)CC1 | u | u | -30% | -17% | -19% | i
SMILES | ATXN2 expr inh | RORgamma inh | HepG2 tox | TGFb SMAD3 inh | VP16 counter | ATXN viability
Cc1cccc(OCCNC(=S)NC(=O)c2cncc(Br)c2)c1 | -9% | 5µM* | 1% | -2% | 6.3µM* | i
Cc1ccc(S(=O)Cc2ccc(C(=O)NC3CCCCCC3)o2)cc1 (stereo not drawn) | -23% | x | 3% | -23% | x | i
CN(C)C(=O)/C(C#N)=C\c1cc(Br)c(Sc2ccc(Cl)cc2)o1 | -17% | u | -4% | u | 10µM* | i
Cc1cc(Cl)ccc1NC(=S)NCCc1ccc(S(N)(=O)=O)cc1 | -10% | x | -26% | -2% | x | i
CC(/C=C/c1ccc2c(c1)OCO2)=N/NC(=O)c1ccncc1 | x | 5.6µM* | -50% | -16% | 18µM* | i
CCOC(=O)/C=C1\NC(=O)C(C)S1 (stereo not drawn) | 0% | -5% | 4% | 12% | -1% | i
CC/C(CC(=O)C(F)(F)F)=N\NC(=O)/C(C#N)=C/N(C)C | -19% | 7.1µM* | -4% | -11% | u | i
O=C(NCc1cccs1)c1nc2c(nnn2Cc2ccccc2Cl)c(=O)[nH]1 | u | 10µM* | -26% | u | 2.8µM* | u
O=[N+]([O-])c1cccc(-c2cn(-c3ccccc3)c(=S)[nH]2)c1 | x | 2µM* | -4% | 2% | 11µM* | u
COc1ccc(CN2C[C@H](Sc3nc4ccccc4[nH]3)C[C@H]2C(=O)N(C)C)c2ccccc12 | x | x | x | x | x | i
c1nc(SSc2ncc3n[nH]nc3n2)nc2n[nH]nc12 | x | x | 2% | -3% | x | x
C=CCNC(=O)CN1C(=O)CSc2ccc(S(=O)(=O)N3CCOCC3)cc21 | x | x | -1% | -4% | x | i
Cc1ccc(NC(=S)N2CCCCC2)cc1C | 16% | 4.5µM* | -22% | -11% | u | i
CC(C)(C)OC(=O)N1CCCC(C(=O)Nc2cccc(C(=O)N3CCOCC3)c2)C1 (stereo not drawn) | 5% | x | -57% | -8% | x | i
O=C1CC(c2cc(Br)ccc2F)c2cc3c(cc2N1)CCC3 (stereo not drawn) | u | -11% | 4% | -4% | -14% | 4.5µM*
CCNC(=S)N/N=C/c1ccc(OCCOc2ccccc2C)cc1 | -29% | 4.5µM* | -12% | -11% | 10µM* | i
OC(CN1CCCCC1)c1cc(-c2ccccc2)on1 (stereo not drawn) | x | x | x | x | x | i
